This excerpt belongs to a sample that is enriched for hits.
SARS PLpro yeast: qHTS of Yeast-based Assay for SARS-CoV PLP; S. cerevisiae expressing SARS-CoV PLpro, growth rescue; Potency, µM (titrated, usually from 32.9 µM), for the others: top-dose activity, positive = growth rescue, hits mostly activators; 0.19% of 330,000 active; AID 485353, 2010; note: potency is the fitted concentration of half-maximal effect; 0% is about no effect; nearly all actives have a fitted effect of over 55% in size
Tb PYK inh: qHTS of Trypanosoma Brucei Inhibitors; AID 624173, 2012; Potency, µM (titrated, usually from 76.8 µM), for inactives: at the top dose activity, negative = inhibition, hits mostly inhibitors; 0.12% of 410,000 active; TbPYK enzyme, Kinase-Glo Plus ATP luminescence, 45 min; active = well fitted curve in the direction sought with a large enough effect; inconclusive = small, poorly fitted or top-dose-only effect, or another doubt; inactive = no such curve, though single readings can be large; an effect the other way counts as inactive or inconclusive; note: potency is the fitted concentration of half-maximal effect; % is set by controls: 0 for no effect and ±100 for the full control effect; nearly all actives have a fitted effect of over 50% in size
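Screened from lowest to highest concentration, compounds were pinned into TbPYK/substrate mixtures, and ADP (130 uM final) was added. Plates sat at room temperature for 45 min prior to Kinase-Glo Plus detection by luminescence.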
CHX counter: Cycloheximide Counterscreen for Small Molecule Inhibitors of Shiga Toxin. cell reporter, cycloheximide protein synthesis inhibition counterscreen. max response, %. 12% of 300,000 active. AID 2314, 2010; in the data active = max response mostly above about 13%, no sharp cut-off; inactive = mostly below about 14%; note: read at 38.3 µM for the half of the compounds with a filed dose; 0% is about no effect
NS1 inh: qHTS Assay for Inhibitors of Influenza NS1 Protein Function. Potency, µM (series often up to 46.1 µM), without a hit: at the top dose activity, positive = more growth. 0.4% of 270,000 active; note: potency is the fitted concentration of half-maximal effect; actives are rising curves; nearly all actives have a fitted effect of over 50% in size
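OD600 was taken as the measure of yeast growth restored by compound in an NS1-expressing S. cerevisiae strain. Cells had been washed out of glucose medium and diluted 1:100 into galactose -URA medium, pH 6.0.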
LmPK inhibitor: qHTS Assay for Inhibitors of Leishmania Mexicana Pyruvate Kinase (LmPK). purified LmPK, Kinase-Glo ATP luminescence, 1 h. Potency, µM (doses to about 57.5 µM), for the others: at the highest dose activity change, negative = inhibition, usual class: inhibitors. 0.37% of 290,000 active. AID 1721, 2009; active = well fitted curve in the direction sought with a large enough effect; inconclusive = small, poorly fitted or top-dose-only effect, or another doubt; inactive = no such curve, though single readings can be large; an effect the other way counts as inactive or inconclusive; note: potency is the fitted concentration of half-maximal effect; % is set by controls: 0 for no effect and ±100 for the full control effect
Target sequence (Q27686 whole entry, looked up): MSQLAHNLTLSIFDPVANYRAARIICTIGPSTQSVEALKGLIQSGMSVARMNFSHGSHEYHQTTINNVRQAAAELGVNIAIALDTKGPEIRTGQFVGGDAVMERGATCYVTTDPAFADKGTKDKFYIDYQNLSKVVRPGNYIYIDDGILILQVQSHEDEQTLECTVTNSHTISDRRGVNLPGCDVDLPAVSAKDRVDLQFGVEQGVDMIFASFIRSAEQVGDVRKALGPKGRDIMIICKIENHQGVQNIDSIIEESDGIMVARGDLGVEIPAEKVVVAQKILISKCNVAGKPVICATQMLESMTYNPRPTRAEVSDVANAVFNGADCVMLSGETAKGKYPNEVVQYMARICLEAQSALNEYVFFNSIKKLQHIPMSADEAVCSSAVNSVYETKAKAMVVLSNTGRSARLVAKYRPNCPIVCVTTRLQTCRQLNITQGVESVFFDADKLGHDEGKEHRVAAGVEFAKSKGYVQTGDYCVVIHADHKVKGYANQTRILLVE
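Kinase-Glo luminescence read after 1 h RT reaction of 0.1 nM LmPK with 0.5 mM PEP and 0.1 mM ADP. Activity scaled between uninhibited and enzyme-free controls.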
Shiga inhibitor: A qHTS for Small Molecule Inhibitors of Shiga Toxin. 9.2% of 290,000 active. inhibition, % at 38.7 µM. Vero cells, Shiga toxin protein synthesis inhibition reporter; in the data active = inhibition mostly above about 28%, no sharp cut-off; inactive = mostly below about 43%; note: 0% is about no effect
An asterisk follows results filed as active. Unless noted, calls come from the whole dose curve.

For O=[N+]([O-])c1cccc(-c2csc(Nc3ccccc3)n2)c1 the results were SARS PLpro yeast -6.0%, Tb PYK inh -0.5%, CHX counter 68.1*, NS1 inh 2.4%, LmPK inhibitor 5.0% and Shiga inhibitor 90.6*.
CCOC(=O)c1ccc(CNC(=O)c2cc(COc3ccccc3SC)on2)o1 was read as Tb PYK inh 2.8%, CHX counter 34.3*, NS1 inh -5.0%, LmPK inhibitor 0.2% and Shiga inhibitor 74.2*.
Screening CC1CC(=O)c2cnc(Nc3cccc(C(F)(F)F)c3)nc2C1 (centres undefined) returned SARS PLpro yeast 3.3%, Tb PYK inh 5.6%, CHX counter 17.5, NS1 inh 15.4%, LmPK inhibitor 5.3% and Shiga inhibitor 63.5.
`O=C(NCc1ccc(F)cc1)c1cc(C(=O)C2CC2)c[nH]1` gave SARS PLpro yeast -5.2%, Tb PYK inh -5.0%, CHX counter -0.9, NS1 inh 1.4%, LmPK inhibitor -0.4% and Shiga inhibitor -8.0.
For O=c1cc(OCc2ccccc2)cc[nH]1 the results were SARS PLpro yeast -4.2% and Tb PYK inh 0.2%.
Screening C[C@@H]1[C@@H](Sc2ccccc2)CC(=O)O[C@@H]1c1ccc(-c2ccccc2)cc1 returned Tb PYK inh -0.7%, CHX counter 63.1* and Shiga inhibitor 81.8*.
C/C=N/NC(=O)c1cc(Br)ccc1O was read as SARS PLpro yeast -7.4%, Tb PYK inh 1.6%, CHX counter 11.8, NS1 inh -3.9%, LmPK inhibitor -5.3% and Shiga inhibitor 20.4.
For Cc1ccc(OCc2cc(C(=O)N(C)Cc3cnn(C)c3)no2)cc1C the results were Tb PYK inh 3.7%.
Screening COc1ccc(CC(=O)Nc2cccc(-c3nnc(-c4ccccc4)o3)c2)cc1OC returned SARS PLpro yeast 2.4%, Tb PYK inh 0.4%, CHX counter 48.7*, NS1 inh -54.9%, LmPK inhibitor -1.0% and Shiga inhibitor 96.1*.
CSc1ccc(CCNC(=O)CN2C(=O)COc3ccc(S(=O)(=O)N4CCCC4)cc32)cc1 was read as Tb PYK inh 2.5%.
Screening Cc1cc2c(s1)c1cnn(Cc3ccc(C(F)(F)F)cc3F)c(=O)c1n2C returned CHX counter -5.7 and Shiga inhibitor -7.9.
`O=C(Cn1c(=O)n(-c2ccccc2Cl)c(=O)c2sc3ccccc3c21)N1CCCC1` gave Tb PYK inh 4.0%.
Cc1ccc(Nc2cc(C)nc(-c3ccccc3)n2)cc1 was read as SARS PLpro yeast -5.8%, Tb PYK inh 0.2%, CHX counter 41.9*, NS1 inh -41.0%, LmPK inhibitor 1.7% and Shiga inhibitor 91.0*.
Cc1ccc(Cl)c(OCC(=O)Nc2cccnc2)c1 was read as SARS PLpro yeast -0.9%, Tb PYK inh -6.0%, CHX counter 58.4*, NS1 inh -10.9%, LmPK inhibitor 0.6% and Shiga inhibitor 104.6*.
`COc1ccc(Cl)cc1NC(=S)NCCc1ccc(S(N)(=O)=O)cc1` gave SARS PLpro yeast 1.0%, Tb PYK inh -16.8%, CHX counter -2.7, NS1 inh -2.4%, LmPK inhibitor 4.1% and Shiga inhibitor 7.7.
For CC[C@H](C)[C@H](NC(=O)[C@H](CO)NC(=O)[C@H](CC(C)C)NC(=O)[C@H](CO)NC(=O)[C@@H]1CCCN1C(=O)[C@H](CC(N)=O)NC(=O)[C@@H](N)CC(=O)O)C(=O)N[C@@H](CC(=O)O)C(=O)N[C@@H](CC(C)C)C(=O)N[C@H](C(=O)N[C@@H](Cc1ccccc1)C(=O)N[C@@H](Cc1cnc[nH]1)C(=O)N[C@@H](CC(C)C)C(=O)N[C@@H](CC(C)C)C(=O)N[C@@H](CCCNC(=N)N)C(=O)N[C@H](C(=O)N[C@@H](CC(C)C)C(=O)N[C@@H](CC(C)C)C(=O)N[C@@H](CCC(=O)O)C(=O)N[C@@H](CC(C)C)C(=O)N[C@@H](C)C(=O)N[C@@H](CCCNC(=N)N)C(=O)N[C@H](C(=O)N[C@@H](CCC(N)=O)C(=O)N[C@@H](CO)C(=O)N[C@@H](CCC(N)=O)C(=O)N[C@@H](CCCNC(=N)N)C(=O)N[C@@H](CCC(=O)O)C(=O)N[C@@H](CCCNC(=N)N)C(=O)N[C@@H](C)C(=O)N[C@@H](CCC(=O)O)C(=O)N[C@@H](CCC(N)=O)C(=O)N[C@@H](CC(N)=O)C(=O)N[C@@H](CCCNC(=N)N)C(=O)N[C@H](C(=O)N[C@H](C(=O)N[C@@H](Cc1ccccc1)C(=O)N[C@@H](CC(=O)O)C(=O)N[C@@H](CO)C(=O)N[C@H](C(N)=O)C(C)C)[C@@H](C)CC)[C@@H](C)CC)[C@@H](C)O)[C@@H](C)O)[C@@H](C)O the results were CHX counter -6.6 and Shiga inhibitor 16.7*.
`CCOC(=O)C1CCCN(C(=O)c2ccc3nc(-c4cccc(OC)c4)oc3c2)C1` (centres undefined) gave SARS PLpro yeast -0.3%, Tb PYK inh 0.6%, CHX counter 31.6*, NS1 inh -52.6%, LmPK inhibitor -3.3% and Shiga inhibitor 72.0*.
`O=C(N/N=C/C=C\c1ccccc1[N+](=O)[O-])c1ccccn1` gave SARS PLpro yeast -20.4%, Tb PYK inh 1.1%, CHX counter 61.3*, NS1 inh -20.5%, LmPK inhibitor -4.3% and Shiga inhibitor 75.3*.
Screening O=C(/C=C/c1ccncc1)c1cc(Cl)ccc1O returned SARS PLpro yeast -4.1%, Tb PYK inh 8.0%, CHX counter 10.3, NS1 inh 2.1%, LmPK inhibitor 6.0% and Shiga inhibitor 19.8.
Screening CC(=O)c1ccc(NC(=O)CSc2ccc3nc(-c4ccccc4)cn3n2)cc1 returned Tb PYK inh -5.7%.
Screening COc1ccc(OCc2cc(C(=O)N3CCN(CC(=O)N(C)C)CC3)no2)c(Cl)c1 returned SARS PLpro yeast 0.8%, Tb PYK inh -5.7%, CHX counter 22.9*, NS1 inh -5.6%, LmPK inhibitor -1.9% and Shiga inhibitor 2.5.
Screening COc1ccc(NC(=O)c2cccc(F)c2)cc1Cl returned SARS PLpro yeast -14.0%, Tb PYK inh -2.3%, CHX counter 19.5*, NS1 inh -80.4%, LmPK inhibitor -17.3% and Shiga inhibitor 56.8*.
`O=C1CCC(C(=O)N2CCCCO2)CN1CCc1ccccc1` (centres undefined) gave SARS PLpro yeast -1.0%, Tb PYK inh -0.5%, CHX counter 41.6*, NS1 inh -9.7%, LmPK inhibitor -2.8% and Shiga inhibitor 81.4*.
`CCCCC(=O)N(C)c1c(CC)nc2c(OCC(=O)N3CCOCC3)cccn12` gave Tb PYK inh -14.7%.
`COc1ccc(CCNC(=O)Cn2cnc3ccccc3c2=O)cc1OC` gave SARS PLpro yeast -31.7%, Tb PYK inh -0.7%, CHX counter -0.8, NS1 inh -0.6%, LmPK inhibitor -4.0% and Shiga inhibitor -1.5.
`N=c1oc2c3c4c(cc2cc1C(=O)Nc1ccccc1)CCCN4CCC3` gave SARS PLpro yeast -5.7%, Tb PYK inh 2.4%, CHX counter 22.5*, NS1 inh inconclusive, LmPK inhibitor 8.0% and Shiga inhibitor 27.9.
`C/C(=N\Nc1cccc2cccnc12)c1ccccn1` gave SARS PLpro yeast -2.3%, Tb PYK inh -10.6%, CHX counter 31.7, LmPK inhibitor -27.7% and Shiga inhibitor 29.8.
`Clc1ccc(-c2nc(/C=N/N3CCOCC3)c3ccccn23)cc1` gave SARS PLpro yeast 0.9%, Tb PYK inh 6.3%, CHX counter 30.0*, LmPK inhibitor 4.4% and Shiga inhibitor 63.2.
Cc1cc(NC(=O)c2cc(C3CC3)on2)no1 was read as SARS PLpro yeast -0.2%, Tb PYK inh -7.7%, CHX counter 40.5*, NS1 inh -5.2%, LmPK inhibitor -1.0% and Shiga inhibitor 73.0*.
Screening O=C(O)c1ccc(Nc2ncnc3ccccc23)cc1 returned SARS PLpro yeast 0.4%, Tb PYK inh -3.2%, CHX counter 15.8*, NS1 inh 1.2%, LmPK inhibitor -8.0% and Shiga inhibitor 20.3.
`CC1CCN(C(=O)c2ccc3ccccc3c2)CC1` gave SARS PLpro yeast -3.5%, Tb PYK inh 1.1%, CHX counter 39.2*, NS1 inh -9.0%, LmPK inhibitor -0.2% and Shiga inhibitor 52.4*.

From PubChem BioAssay
